16 compounds from PubChem BioAssay (EPA / NIEHS) can be followed below.

Activity calls are given as the source filed them. Rule for the calls: active = hit-call score of the fitted dose curve at least 0.9, where 1 is the maximum; inactive = score below 0.9.

Read-out in this test: Potassium channel subfamily K member 1 (KCNK1), KCNK1 (gene 3775)
The test can be described thus: LTEA_HepaRG_KCNK1: Life Technologies and Expression Analysis (LTEA) Assay for Potassium channel subfamily K member 1 (KCNK1) using HepaRG (AID 2283511). Particulars: mRNA level, 48 h; actives raise or lower the signal. The method, then: LTEA_HepaRG is a cell based, multiplexed-readout assay that uses HepaRG, a human liver cell line, with measurements taken at 48 hours after chemical dosing on a 96-well plate.LTEA_HepaRG_KCNK1 is one of 102 assay component(s) measured in the LTEA HepaRG cell culture assay. It is a marker of Hyperplasia.Data from the assay component LTEA_HepaRG_KCNK1 was analyzed into 1 endpoint. This assay endpoint, LTEA_HepaRG_KCNK1, was analyzed with bidirectional fitting relative to DMSO as the negative control and baseline of activity. Using a type of inducible reporter, measures of mRNA induction for gain or loss-of-signal activity can be used to understand regulation of transcription factor activity. To generalize the intended target to other relatable targets, this assay endpoint is annotated to the ion channel intended target family, where the subfamily is potassium channel.
A total of 1060 chemcials from the ToxCast library were tested in eight-point concentration-response experiments. Cell culture and cytotoxicity assays were conducted at Thermo Fisher Scientific's Custom Services facility (Madison, WI). A single lot of human HepaRG cells (Thermo Fisher Scientific, Frederick, MD) was used for the cell culture experiments. 96-well format collagen type I coated plates of human HepaRG cells were prepared using established methods. Briefly, cryopreserved HepaRG cells were thawed, plated at a density of approximately 100,000 cells/well in HepaRG Thaw, Plate, and General Purpose media (HPRG770, Thermo Fisher Scientific), and incubated for 48 hours. 0.5% DMSO was selected as vehicle control to balance the requisite need of DMSO in HepaRG cultures to maintain differentiation (for example, baseline metabolism, proportions of hepatocytes vs. cholangiocytes), while enabling further hepatic receptor pathway activation (for example, PXR and CAR) in response to chemical exposure. 48 hours after plating, the culture medium was replaced with HepaRG Serum-Free Incudtion Media. Cells were exposed to each test chemical in duplicate and maintained in CO2 incubators for another 48 hours. Chemical plates were thawed to room temperature and 200x concentrations of treatment groups were prepared. 8-point conentration-reponse curves were made with the highest exposure at 100 uM, followed by half-log dilutions, all in 0.5% DMSO. Each test plate contained variouse controls, induction positive controls (1mM phenobarbital), cytotoxicity positive controls ([…] aflatoxin B1), vehicle controls (0.5% DMSO), and total lysis controls (0.5% DMSO). Cell morphology images were taken using an Essen IncuCyte FLR automated microscope, with six 96-well plates imaged in about 24 minutes. Images were captured and exported and JPEG files. Spent culture media was transfered to black-well plates for the LDH assay, and remaining media was sorted at -80 C for later use. Cells were treated with RLT buffer and frozen until shipped for gene expression analysis. Total RNA was isolated from the cell suspension in 75 uL of Buffer RLT (Qiagen, Germantown, MD 20874) by Quintiles/Expression Analysis (Durham, NC) using a custom isolation procedure. Total RNA from each plate well was transferred to a preamplification plate. Fluidigm's 96.96 Dynamic ArrayTM (Fluidigm, Amsterdam, the Netherlands) technology was used for gene expression analyses by quantitative reverse transcription polymerase chain reaction (qRT-PCR, performed by Quintiles/Expression Analysis, Durham, NC)89. Standard TaqManTM Assays (Applied Biosystems/ThermoFisher Scientific, Foster City, CA) were used to assess the expression of 93 genes selected based on their selectivity and sensitivity to important hepatic receptors known to be modulated by environmental chemicals; importance in human hepatocyte functionality; and hepatotoxicity. […]
With `O=C(CCCN1CCC(O)(c2ccc(Cl)cc2)CC1)c1ccc(F)cc1`, the AC50 (usually the concentration giving half of the maximal activity seen) was 84.4 µM (active). Regarding `CN(Cc1cnc2nc(N)nc(N)c2n1)c1ccc(C(=O)N[C@@H](CCC(=O)O)C(=O)O)cc1`, the compound was called inactive.

For the compound `CC(=O)Nc1ccc(O)cc1`, the result was inactive. For `CCCCc1oc2ccccc2c1C(=O)c1cc(I)c(OCCN(CC)CC)c(I)c1`, the half-maximal activity concentration (AC50) is 55.5 µM (active). Consider `CCCCC(CC)C(=O)O` (stereo unspecified), for which the compound was called inactive. Turning to `CCCCCCCCCCCCOS(=O)(=O)O`, the outcome was inactive.

For `CN(C)CCOC(c1ccccc1)c1ccccc1`, the call was inactive. On the same count and under the same terms, with `N=C(N)c1ccc(OCCCCCOc2ccc(C(=N)N)cc2)cc1` the entry was “inactive”; with `CCCCCCCCCCCCCCC`, “inactive”.

Regarding `O=C(c1ccccc1)c1ccccc1`, the call was inactive. With `CCC(C)c1ccccc1O` (stereo unspecified), the compound was called inactive. Still for that read-out and setting: then `OCC(CO)(CBr)CBr`, with “inactive”. Regarding `Cc1[nH]nc2c1N=C(c1ccccc1Cl)c1cc([N+](=O)[O-])ccc1N2`, the half-maximal activity concentration (AC50) was 3.09 µM (active). Turning to `CS(=O)(=O)c1ccc([C@@H](CC2CCCC2)C(=O)Nc2cnccn2)cc1Cl`, the compound was classed as inactive.

Regarding `O=C1NS(=O)(=O)c2ccccc21`, the outcome was inactive.

Turning to `CCCCC=O`, the compound was classed as inactive.
